Source: PubChem
Rce1 inh = blocks yeast Ras-converting enzyme; Q03530; yeast membranes, quenched prenylated peptide cleavage fluorescence; calls only; 0.27% of 290,000 active; AID 2563;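 active means fall in fluorescence gain of 50% or more versus controls, with final raw signal at or below 3038400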;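 further: plate controls were neutral control wells for no effect and wells lacking membranes for full effect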
NALP1 yeast inh = inhibitors of NALP1 inflammasome in yeast. 0.61% of 280,000 active. inhibition, % at 10 µM. S. cerevisiae NALP1/ASC/caspase-1 growth, X-gal OD620, 72 h; in the data active means inhibition mostly above about 24%, no sharp cut-off; inactive means mostly below about 32%
V-ATPase pHluor = yeast V-ATPase proton transport regulation by pHLuorin; S. cerevisiae, pHLuorin cytosolic pH fluorescence; response, % at 10 µM; 0.37% of 350,000 active; AID 504577; in the data active means response mostly above about 7.3%, no sharp cut-off; inactive means mostly below about 5.4%; further: actives read high
NLRP3 yeast inh = NALP3 inhibition in yeast; Yeast reconstituted NLRP3/ASC/caspase-1, beta-gal luminescence, 24 h; inhibition, % at 10 µM; 0.39% of 330,000 active; AID 2825;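 active means inhibition of 50% or more; inactive means inhibition below 50%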;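 further: plate controls were induced DMSO wells for no effect and uninduced yeast grown without galactose for full effect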
PERK inhibitor = blocks human PERK kinase. CHO PERK-DD fusion, SEAP luminescence translation reporter. inhibition, % at 5.6 µM. 0.17% of 220,000 active. AID 1416;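 active means inhibition above the mean inhibition of all tested compounds plus 3 SD, set separately per screening campaign, cut at about 2.9% in these data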;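 further: PERK kinase domain activated by AP20187 dimerizer at 100 nM; 0% = DMSO with dimerizer and 100% = rapamycin at 8.4 µM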
Target sequence (Q9NZJ5 whole entry, looked up, the tested form may be a part): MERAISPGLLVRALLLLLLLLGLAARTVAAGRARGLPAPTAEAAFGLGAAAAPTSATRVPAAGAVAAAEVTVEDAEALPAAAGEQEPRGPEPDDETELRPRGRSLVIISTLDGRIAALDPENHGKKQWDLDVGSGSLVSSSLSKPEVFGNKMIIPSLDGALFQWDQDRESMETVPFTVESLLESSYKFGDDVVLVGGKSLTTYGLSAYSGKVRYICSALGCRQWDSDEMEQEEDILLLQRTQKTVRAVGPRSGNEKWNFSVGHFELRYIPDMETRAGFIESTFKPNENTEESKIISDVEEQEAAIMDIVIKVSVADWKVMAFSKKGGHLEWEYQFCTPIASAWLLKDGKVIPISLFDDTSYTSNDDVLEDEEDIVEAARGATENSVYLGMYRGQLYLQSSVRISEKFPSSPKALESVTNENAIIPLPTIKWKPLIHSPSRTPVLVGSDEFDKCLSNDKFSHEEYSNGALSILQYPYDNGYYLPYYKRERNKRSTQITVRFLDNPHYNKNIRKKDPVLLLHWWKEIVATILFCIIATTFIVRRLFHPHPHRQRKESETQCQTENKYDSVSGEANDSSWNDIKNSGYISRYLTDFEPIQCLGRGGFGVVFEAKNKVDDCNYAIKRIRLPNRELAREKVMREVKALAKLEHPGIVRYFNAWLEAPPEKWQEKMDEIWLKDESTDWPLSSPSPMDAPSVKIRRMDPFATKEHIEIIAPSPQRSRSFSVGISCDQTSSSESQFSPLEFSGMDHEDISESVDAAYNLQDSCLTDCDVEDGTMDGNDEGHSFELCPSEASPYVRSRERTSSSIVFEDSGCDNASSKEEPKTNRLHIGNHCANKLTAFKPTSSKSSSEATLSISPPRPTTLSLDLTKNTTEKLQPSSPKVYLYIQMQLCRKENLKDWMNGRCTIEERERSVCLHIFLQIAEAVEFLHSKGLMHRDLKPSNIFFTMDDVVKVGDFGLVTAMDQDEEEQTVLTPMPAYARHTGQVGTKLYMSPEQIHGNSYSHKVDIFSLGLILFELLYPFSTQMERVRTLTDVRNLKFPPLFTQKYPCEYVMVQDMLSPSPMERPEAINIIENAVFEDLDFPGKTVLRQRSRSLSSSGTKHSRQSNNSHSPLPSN
Yeast superoxide = caloric restriction mimetics inhibiting age-related superoxide in yeast; S. cerevisiae aged cells, superoxide DHE fluorescence; stronger effect = lower value; superoxide response (% of plate mean), % at 10 µM; 0.18% of 330,000 active; AID 2690;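 active means superoxide response under a set limit, about three screen SD below normal, cut at about 65% in these data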;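 further: yeast aged for seven days with compound at 30 °C before DHE staining; 100% = average MFI of all compound-treated wells on the plate with controls excluded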
NALP3 confirm = confirmation of NALP3 inhibitors in yeast | shares compounds with NLRP3 yeast inh | yeast expressing human NALP3, luminescence | inhibition, % at 10 µM | 81% of 1,300 active; in the data active means inhibition above about 48%
Casp1 ASC ctr = counter-screen for NALP3 inhibitors: yeast caspase-1-ASC | shares compounds with NLRP3 yeast inh | yeast expressing Caspase-1-ASC, luminescence counter screen | inhibition, % at 10 µM | 66% of 1,000 active
NALP3 retest = yeast NALP3 inhibition, confirmed on retest; shares compounds with NLRP3 yeast inh; yeast expressing human NALP3, luminescence read-out; inhibition, % at 10 µM; 53% of 1,000 active; AID 488794
Starred values were filed as active, the others as inactive; i = inactive; x = no result shown; ! = a repeat was not active. Hits are enriched below; roughly 1.6% of the tested compounds scored in any of these assays. Unless noted, no stated cut-off is given here; in the data, active means inhibition above about 50%; inactive means the rest.

SMILES	Rce1 inh	NALP1 yeast inh	V-ATPase pHluor	NLRP3 yeast inh	PERK inhibitor	Yeast superoxide	NALP3 confirm	Casp1 ASC ctr	NALP3 retest
CCCCOc1ccc(CSCCNC(=S)Nc2ccccc2)cc1	i	6	1	54*	1	83	60*	62*	34
c1ccc2c(c1)nnn1c3ccccc3nc21	i	0	x	-10	0	101	x	x	x
Cc1nn(-c2ccccc2)cc1C(=S)Nc1ccccc1	x	32	-2	52*	0	108	63*	57*	58*
Cc1ccc(NC(=O)CCN2CC(C)OC(C)C2)cc1 (stereo unspecified)	i	8	4	22	x	99	x	x	x
COc1ccc(C(=O)N2CCC2)cc1S(=O)(=O)NCc1ccc(Cl)cc1	x	x	-4	6	x	94	x	x	x
CNC(=S)N/N=C/c1cc(Br)cc(Br)c1O	i	54*	0	64*	0	111	34	x	x
C[C@H](CO)N1C[C@H](C)[C@H](CN(C)Cc2cccc(F)c2)Oc2ncc(Br)cc2C1=O	x	x	2	x	x	x	x	x	x
COc1ccc2cc1Oc1ccc(cc1)C[C@H]1c3c(cc(OC)c4c3Oc3c(ccc5c3[C@H](C2)N(C)CC5)O4)CCN1C	x	x	3	69*	x	93	53*	57*	69*
Cc1ccc(C(=O)Cn2cnc3ccccc3c2=O)cc1C	i	9	-1	63*	-2	87	78*	55*	54*
CCCC#Cc1ccc2c(c1)O[C@@H](CN(C)Cc1ccc3c(c1)OCO3)[C@H](C)CN([C@@H](C)CO)S2(=O)=O	x	x	3	x	x	x	x	x	x
COc1ccc(C(=O)CC(=O)Nc2ccc([N+](=O)[O-])cc2)cc1	i	-8	6	67*	x	98	75*	78*	82*
CCCOc1ccc(-c2cn3ccccc3n2)cc1[N+](=O)[O-]	i	9	0	12	0	92	x	x	x
C[C@@H](N)C(=O)NC[C@H]1CC[C@H](C(=O)N[C@@H](Cc2ccccc2)C(=O)O)CC1	i	16	0	62*	x	81	76*	58*	63*
COc1cccc(OC)c1C(=O)Nc1nc2ccc([N+](=O)[O-])cc2s1	i	7	-1	55*	1	116	74*	x	x
O=[N+]([O-])c1ccc(C=NN2CCCCCC2)cc1	x	x	1	x	x	x	x	x	x
COc1cccc(OCCn2cccc2/C=C2/C(=N)N3OC(C)=CC3=NC2=O)c1	x	9	-2	43	0	105	x	x	x
COc1ccc(CCNC(=O)CSc2nc3ccsc3c(=O)n2Cc2ccccn2)cc1OC	x	x	-2	x	x	x	x	x	x
Cc1onc(-c2ccccc2Cl)c1C(=O)N1C=CC(C(F)(F)F)=NCC1	i	58*	7	50*	0	104	66*	45	53*
O=C(Nc1cccc(S(=O)(=O)N2CCCCC2)c1)c1ccc2ccccc2n1	i	-16	0	-104	0	130	-58	x	x
O=C(Nc1cccc(Cl)c1)c1ccc2ncsc2c1	i	23	-2	67*	x	88	86*	81*	76*
N=c1n(CCN2CCCCC2)c2ccccc2n1CC(O)c1cccc(Br)c1 (stereo unspecified)	i	10	4	18	0	103	x	x	x
CC(C)[C@H](NC(=O)c1ccc(Cl)cc1)C(=O)Nc1cccc(S(=O)(=O)N2CCOCC2)c1	x	x	-1	x	x	x	x	x	x
NNC(=O)c1c(O)c2cccc3c2n(c1=O)CCC3	i	15	-2	62*	x	94	76*	52*	52*
CCc1noc(C)c1C(=O)Nc1nc2ccc(F)cc2s1	i	x	1	68*	x	105	78*	75*	66*
Cc1noc(C)c1C(=O)Nc1nc2ccc(F)cc2s1	x	x	0	65*	x	115	50*	62*	54*
SMILES	Rce1 inh	NALP1 yeast inh	V-ATPase pHluor	NLRP3 yeast inh	PERK inhibitor	Yeast superoxide	NALP3 confirm	Casp1 ASC ctr	NALP3 retest
COc1cccc(/C=C/C(=O)N2CCN(S(=O)(=O)c3ccccc3)CC2)c1	x	x	0	x	x	x	x	x	x
CC(C)NC(=O)Nc1ccc2c(c1)C(=O)N([C@@H](C)CO)C[C@@H](C)[C@H](CN(C)Cc1ccccc1)OCCCC[C@H](C)O2	x	x	1	x	x	x	x	x	x
Cc1nn(-c2ccccc2)nc1C(=O)Nc1cccc(C(=O)NC2CC2)c1	x	x	-1	x	x	x	x	x	x
CCC1Nc2ncnc(N3CCN(c4ccccn4)CC3)c2N(Cc2ccc(Br)cc2)C1=O (stereo unspecified)	x	x	5	56*	x	96	70*	48	66*
Nc1ncn(CC(=O)c2ccccc2)n1	i	5	1	10	1	106	x	x	x
CNC(=O)c1c(O)c2cccc3c2n(c1=O)CC3	i	x	-1	54*	1	101	60*	41	36
Cc1cc2nc(N3C(=O)CNC3=S)sc2cc1C	i	5	2	69*	-1	94	82*	x	x
Cn1cccc1/C=C1\Cc2ccccc2C1=O	i	2	3	54*	0	100	69*	x	x
O=C(NC(=S)Nc1cccc([N+](=O)[O-])c1)C1CCCC1	i	31	0	54*	x	83	73*	60*	58*
CC(Sc1nc2ncc(Cl)cc2[nH]1)C(=O)Nc1ccccc1[N+](=O)[O-] (stereo unspecified)	x	x	0	x	x	x	x	x	x
COc1ccc(NC(=O)N(C)C[C@@H]2OCc3cnnn3CCCC(=O)N([C@H](C)CO)C[C@@H]2C)cc1	x	x	2	x	x	x	x	x	x
CCOc1ccc(NC(=O)c2cccc(S(=O)(=O)NCc3cccnc3)c2)cc1	x	x	0	x	x	x	x	x	x
CN(C)c1oc(/C=C/c2ccccc2)nc1C#N	i	32	0	54*	0	111	42	57*	50*
N#C/C(=N\Nc1ccc(Cl)cc1)C(=O)c1ccccc1	i	21	-5	55*	0	88	59*	73*	84*
Cc1c(/C=N/O)c2ccccn2c1C(=O)c1ccc(F)cc1	i	28	3	62*	x	102	77*	49	44
O=C(C1CCCCC1)N1C[C@@H](O)[C@H](n2cc(-c3ccc(F)cc3)nn2)C[C@@H]1c1ccccc1	x	x	1	x	x	x	x	x	x
O=C(Nc1cccc2nsnc12)c1cccs1	i	9	-3	70*!	1	93	89*	78*	61*
CCc1ccc(CN(C)Cc2c(C(=O)N3CCOCC3)nc3c(C)cccn23)nc1	x	x	2	x	x	x	x	x	x
CCCOc1ccc(-c2cn3ccccc3n2)cc1	i	5	7	72*	2	118	56*	88*	76*
Cn1c(O)c(N=Nc2ccccc2)c2ccccc21	i	22	0	36	x	105	x	x	x
COc1cccc(NC(=O)CN2CCC(NC(=O)c3ccccc3C)CC2)c1	x	x	3	x	x	x	x	x	x
CCCCOc1ccc(CSCCN)cc1Cl	i	7	-6	67*	1	87	76*	x	x
